# Rows were chosen to be rich in hits. Some 1.3% of all compounds tested hit in one or more screens of this group.
# EBV gp42 inh – inhibitors of Epstein-Barr virus glycoprotein 42; Fluorescence polarization binding assay, mP read-out; Q1HVG2; inhibition, % (tested at 21.74 µM); AID 1085; hit rate 0.42% among 220,000; in the data active means inhibition above about 50%
# GLD-1 RNA inh – GLD-1-TGE RNA interaction inhibition (C. elegans); purified GLD-1 + fluorescein TGE RNA, fluorescence polarization; inhibition, % at 5.96 µM; Q17339; hit rate 0.44% among 320,000;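 active means percent inhibition above a per-plate cutoff, the plate mean of test compounds plus 3 SD, cut at about 30% in these data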;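 further: 0% = DMSO wells with GLD-1 and probe and 100% = wells lacking GLD-1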
# E coli Lon inh – inhibitors of E. coli Lon protease; P0A9M0; purified E. coli Lon protease, fluorescence polarization; inhibition, % at 7.94 µM; hit rate 0.42% among 360,000; AID 602123; in the data active means inhibition above about 13%, passing the limit was not always enough;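 further: 0% = enzyme with probe and DMSO and 100% = no enzyme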
# BCLXL inh – inhibitors of human Bcl-xL; Q07817; inhibition, % at 10.9 µM; hit rate 0.7% among 320,000; GST-Bcl-xL / FITC-Bim BH3 peptide fluorescence polarization;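 active means inhibition above the mean of all tested compounds plus 3 SD, cutoff set per campaign, cut at about 30% in these data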;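 further: 0% = DMSO wells and 100% = unlabeled Bim-BH3 peptide competitor; inhibitors lower millipolarization by displacing the labeled peptide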
# MEX-5 binding – C. elegans MEX-5 TCR-2 RNA binding activity | MEX-5/FITC-TCR2 RNA binding, fluorescence polarization; active compounds read low | activity score (negative = inhibition of binding), % at 10 µM | hit rate 0.38% among 300,000 | AID 1832;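 active means inhibition past about -25% in most replicates, and total fluorescence under double the plate's negative control median, limit read from the data; inconclusive means replicates evenly split on the limit, or fluorescence at least double controls; inactive means too little inhibition in most replicates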;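 further: 0% = DMSO and -100% = 5 µM competing unlabeled TCR2 RNA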
# Target sequence (Q9XUB2 whole entry, looked up): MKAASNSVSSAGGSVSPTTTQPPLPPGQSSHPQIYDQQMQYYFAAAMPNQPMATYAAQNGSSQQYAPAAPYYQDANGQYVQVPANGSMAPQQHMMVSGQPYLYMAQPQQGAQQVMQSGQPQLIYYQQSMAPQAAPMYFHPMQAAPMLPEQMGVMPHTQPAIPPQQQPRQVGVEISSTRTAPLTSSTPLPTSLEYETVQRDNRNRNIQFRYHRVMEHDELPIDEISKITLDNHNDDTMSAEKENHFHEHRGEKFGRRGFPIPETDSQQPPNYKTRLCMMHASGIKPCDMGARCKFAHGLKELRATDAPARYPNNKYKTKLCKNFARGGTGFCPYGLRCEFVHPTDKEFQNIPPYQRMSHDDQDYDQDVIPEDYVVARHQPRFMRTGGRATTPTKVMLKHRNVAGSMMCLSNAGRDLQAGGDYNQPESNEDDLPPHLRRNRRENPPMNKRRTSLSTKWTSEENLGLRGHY
# E coli Lon conf – confirmation of E. coli Lon protease inhibitors | inhibition, % at 7.94 µM | purified E. coli Lon, fluorescence polarization | shares compounds with E coli Lon inh | hit rate 31% among 1,400; in the data active means inhibition above about 16%;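 further: 0% = enzyme with probe and DMSO and 100% = no enzyme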
# * = called active by the depositor; u = inconclusive; x = not tested or not shown; + = active, no number.
SMILES,EBV gp42 inh,GLD-1 RNA inh,E coli Lon inh,BCLXL inh,MEX-5 binding,E coli Lon conf
CCC(C)c1ccc(NC(=O)COC(=O)CCNS(=O)(=O)c2cccs2)cc1 (configuration not stated),x,2,26*,x,x,45*
N=C1/C(=C\c2coc3ccccc3c2=O)C(=O)N=C2SC(c3ccncc3)=NN12,-59,-84,-351,-28,0,x
O=C1c2ccccc2C(O)N1Cc1ccc2c(c1)OCO2 (configuration not stated),-11,3,15*,3,-1,-1
Nc1nc(NCCO)nc(NC2CCCCC2)c1[N+](=O)[O-],x,-1,43*,0,3,-6
O=C(c1cc2ccccn2n1)N1CCCC1,-12,x,x,x,x,x
Cc1onc(-c2c(F)cccc2Cl)c1C(=O)ONC(=O)c1ccco1,0,15,17*,13,-2,6
CCC(C(=O)NC1CCCC1)N(Cc1ccco1)C(=O)CNS(=O)(=O)c1ccccc1 (configuration not stated),x,-5,17*,4,3,8
N#Cc1c(NCc2ccccc2)ccnc1NCc1cccnc1,-21,6,17*,0,1,-54
COc1ccc(/C=C/C(=O)N2CCN(c3ccccn3)CC2)c(OC)c1OC,x,3,62*,-1,2,-5
CN(C)/C=C1\C=C2C(=O)c3ccccc3N2C1=O,-64,91*,93*,109*,x,-123
Cc1cc(NS(=O)(=O)c2ccc(NC(=O)c3cnc(Cl)c(Cl)c3)cc2)nc(C)n1,x,1,1,-4,x,x
CCC(CC)C(=O)OCC(=O)Nc1cccc([N+](=O)[O-])c1,0,4,16*,0,3,2
O=C1C=CC(=O)c2c(O)c(N3CCN(CCO)CC3)c(Cl)c(O)c21,x,x,172*,x,x,96*
Cc1cc(CN(C)C(=O)c2cc(COc3ccc(F)cc3Cl)on2)n[nH]1,-4,-3,32*,6,0,-4
Cc1cc2c(c(C)c1Br)C(c1ccc3c(c1)OCO3)CC(=O)O2 (configuration not stated),x,x,6,x,x,x
CCOC(=O)CN1C(=O)N[C@@H](CCc2ccccc2)[C@H](C(=O)OC)[C@H]1C,x,-3,13,0,-1,x
Cc1cc(C)cc(-n2ncc3c2CCCC3NC(=O)c2csnn2)c1 (configuration not stated),x,0,-16,4,1,x
CSCCC(NC(=O)c1ccc(Cl)cc1)C(=O)OCC(=O)Nc1ccc(C#N)cc1 (configuration not stated),8,7,35*,1,x,1
CCCCNc1nc2ccccc2n1CC(=O)Nc1c(C)cccc1CC,-6,5,25*,-3,-1,-9
CNC(=S)N/N=C1\C(=O)c2cccc3cccc1c23,19,-4,7,12,-2,x
Cc1cc(NS(=O)(=O)c2ccc(Nc3nc(-c4ccc(C)c(C)c4)cs3)cc2)no1,11,6,-9,1,3,x
NC(=O)C[n+]1cccc2ccccc21,46,16,57*,185*,-36*,40*
CC(Nc1cccc2ccccc12)C(=O)N/N=C/c1ccccn1 (configuration not stated),8,6,24*,6,-4,7
O=C(/C=C/c1ccc(OC(F)F)cc1)OCC(=O)N1CCc2ccccc21,x,0,17*,-12,-1,2
CC(C)[C@H](NC(=O)[C@@H]1Cc2ccccc2CN1C(=O)OC(C)(C)C)C(=O)NCc1ccco1,x,0,-2,8,-1,x
SMILES,EBV gp42 inh,GLD-1 RNA inh,E coli Lon inh,BCLXL inh,MEX-5 binding,E coli Lon conf
COC(=O)c1ccc(C(=O)OC)c(NC(=S)N2CCC(C(N)=O)CC2)c1,-3,2,-5,10,1,x
O=C1c2cccc([N+](=O)[O-])c2C(=O)N1CCO,-6,9,-9,2,-2,x
Cc1cc(=O)n(CC(=O)NCCN2CCOCC2)c2c1c(C)nn2-c1ccccc1,x,0,17*,2,2,-1
O=C1c2cccc3c(O)ccc(c23)C(=O)N1Cc1ccco1,172*,x,+,x,u,+
N#CC(C(=O)NC1CC1)c1nc2ccccc2nc1N1CCCC1 (configuration not stated),26,2,-5,18,-8,x
CCOC(=O)c1c(C(C)(C)C)oc2ccc(O)cc12,7,9,20*,2,x,2
CCOc1ccccc1OCC(=O)Nc1cccc(S(=O)(=O)N2CCCCCC2)c1,x,-6,60*,1,-1,-6
O=C(NCCc1ccc(F)cc1)c1ccncc1,x,6,19*,-4,0,-11
CCC(CC)CN1CCN=C1Nc1ccccc1,x,2,-1,1,x,x
Cc1cccc(N2C(=O)C(Oc3ccc(Cl)cc3Cl)C2C=O)c1C (configuration not stated),0,-10,-1,-2,x,x
CC(=O)Nc1nnc(SCc2ccc(F)cc2)s1,-3,-1,-7,6,3,x
COc1ccc(N2CCN(CC(=O)N3c4ccccc4CC3C)CC2)cc1 (configuration not stated),x,3,18*,3,-2,-4
C=CCN(CC=C)C(=S)Nc1cc(Cl)ccc1OC,-9,2,7,3,2,x
CC1C(=O)C(C)C(c2ccco2)NC1c1ccco1 (configuration not stated),-19,-2,24*,0,-2,-5
CCOc1ccccc1C(=O)N/N=C/c1coc2ccc(Cl)cc2c1=O,x,x,-9,x,x,x
O=C(CSCc1nc2c(nnn2Cc2ccc(F)cc2)c(=O)[nH]1)Nc1cccc(C(F)(F)F)c1,12,10,16*,16,x,-7
CCc1c(C)c2cc(Cl)c(O)c(CN3CCCC3)c2oc1=O,x,x,-19,x,1,x
COCCn1c(SCC(=O)c2cc(C)n(C)c2C)nc2ccccc2c1=O,8,6,15*,5,-1,4
COc1ccccc1C(=O)N/C(=C\c1ccc(Br)cc1)C(=O)NCCO,-2,5,-7,4,0,x
Cc1ccc(S(=O)(=O)CCC(=O)N(Cc2nnc(-c3ccc(Cl)cc3)o2)C2CC2)cc1,x,4,-8,-13,x,x
O=S(=O)(Nc1ccc(O)c(NS(=O)(=O)c2ccccc2)c1)c1ccccc1,x,11,18*,8,-20,3
O=S(=O)(c1ccc2c(c1)OCCO2)N1CCC(n2cnc3cc(F)ccc32)CC1,-18,-5,17*,3,2,-38
COC(=O)Nc1ccc([N+](=O)[O-])cc1OC,-2,-5,-2,2,-1,x
N#Cc1cc2cc3c(cc2nc1N1CCCCC1)OCCO3,10,-3,-3,8,-2,x
